Experimental data: PubChem BioAssay AID588332 (National Center for Advancing Translational Sciences (NCATS), 2011)
A number with no mark means an inactive call. Calls come from the whole dose curve; as a rule, active = well fitted curve in the direction sought with a large enough effect; inactive = no such curve, though single readings can be large or run the other way.

Target: ATP-dependent 6-phosphofructokinase (Geobacillus stearothermophilus) (UniProt P00512)
Assay: Confirmatory Assay to Find Inhibitors of T. brucei phosphofructokinase: Counter Screen against Bacillus PFK
Details: B. stearothermophilus PFK, ADP-Glo luminescence, 45 min; series mostly up to 57.5 µM; inhibition: at the top concentration
Description: Various species of the protozoan family Trypanosomatidae are responsible for a range of serious human diseases in tropical and subtropical areas of the world. […] Many of the disorders caused by trypanosomatids are fatal if left untreated, but most currently used drugs are inefficient and toxic. […] Oxidative metabolism involving the mitochondrial tricarboxylic acid cycle and oxidative phosphorylation are repressed in these parasites, and recent RNA interference (RNAi) experiments have shown that even partial depletion of certain individual glycolytic enzymes can lead to the death of cultured parasites. One such glycolytic enzyme, phosphofructokinase (PFK), catalyzes the formation of fructose-1,6-bisphosphate (F1,6BP) and ADP from fructose-6-phosphate (F6P) and ATP, and in many metabolic circumstances makes an important contribution to the control of flux through the glycolytic pathway. As a specific glycolytic target, PFK is particularly attractive as it catalyzes the first irreversible step in glycolysis, and structural and kinetic studies have shown very substantial and essential differences from corresponding host enzymes, allowing for the discovery of parasite-selective inhibitors. A luminescent biochemical assay was performed that used luciferase-based nucleotide detection (ADP-Glo, Promega) to examine the effect of identified actives against a bacterial isoform of PFK, namely Bacillus stearothermophilus, for target specificity. The assay is identical in concept to the T. brucei PFK qHTS assay, but instead uses the B. stearothermophilus isoform of PFK (Sigma, St. Louis, MO) and ATP/F6P at bacterial isoform-specific Km concentrations. NIH Chemical Genomics Center [NCGC] NIH Molecular Libraries Probe Centers Network [MLPCN] MLPCN Grant: MH092153-01 Assay Submitter (PI): Malcom Walkinshaw, University of Edinburgh
Substrate buffer was dispensed into white, solid 1536-well plates at 3 uL/well in 0.1M triethanolamine (TEA) buffer, pH 8.0, containing final concentrations of 5 mM MgCl2, 0.01% Tween20, 0.6 mM fructose-6-phosphate (F6P) and 0.1 mM ATP. Then, 23 nl of compounds or DMSO were delivered to each well using a pin tool. One uL of B. stearothermophilus PFK (0.1 M TEA, 0.01% Tween20, 0.1% bovine serum albumin (BSA) and 10 nM PFK, final concentrations) was then dispensed, and plates were incubated at room temperature for 45 min. The luminescent detection reagent, ADP-Glo (Promega), was then added in two steps: the first reagent, ADP-Glo (which converts remaining uncatalyzed ATP), was added at 2.5 uL/well and incubated for ten minutes at room temperature, and the second component, Kinase Detection reagent (which converts ADP to ATP as a substrate for luciferase-based luminescence), was added immediately after at 5uL/well, followed by one final ten minute room temperature incubation. The plates were measured on a ViewLux plate reader for luminescent signal using a clear filter with a one second exposure. The %Activity was determined from the corrected luminescence values. 1x (1.25nM) and 0x PFK enzyme controls (untreated) were included to normalize %Activity of identified inhibitors; 0x enzyme values corresponded to 100%Activity (full inhibition), while 1x PFK enzyme values were used to normalize 0% Activity (no inhibition).

SMILES | inhibition
O=C(Cc1ccc(Cl)c(Cl)c1)Nc1ccc(S(=O)(=O)Nc2cccc(O)c2)cc1 | 5.79%
O=C(Cc1ccc(Cl)c(Cl)c1)Nc1ccc(S(=O)(=O)Nc2ccn[nH]2)cc1 | 12.7%
Cc1cc(NS(=O)(=O)c2ccc(N(C)C(=O)Cc3ccc(Cl)c(Cl)c3)cc2)no1 | 2.87%
Cc1cc(NS(=O)(=O)c2ccc(NC(=O)Cc3ccc(C)c(F)c3)cc2)no1 | 7.42%
Cc1cc(N(C)S(=O)(=O)c2ccc(NC(=O)Cc3ccc(Cl)c(Cl)c3)cc2)no1 | 7.13%
Cc1cc(NS(=O)(=O)c2ccc(NC(=O)Cc3cccc(Cl)c3)cc2)no1 | 5.01%
Cc1cc(NS(=O)(=O)c2ccc(NC(=O)Cc3ccc(C)c(C)c3)cc2)no1 | 1.26%
Cc1cc(NC(=O)c2ccc(NC(=O)Cc3ccc(Cl)c(Cl)c3)cc2)no1 | 9.14%
Cc1cc(NS(=O)(=O)c2ccc(NC(=O)c3ccc(Cl)c(Cl)c3)cc2)no1 | 4.5%
Cc1cc(NS(=O)(=O)c2cccc(NC(=O)Cc3ccc(Cl)c(Cl)c3)c2)no1 | 6.88%
Cc1cc(NC(=O)c2csc(NC(=O)Cc3ccc(Cl)c(Cl)c3)n2)no1 | 10.4%
Cc1cc(NS(=O)(=O)c2ccc(NCCc3ccc(Cl)c(Cl)c3)cc2)no1 | 6.15%
Cc1cc(NS(=O)(=O)c2ccc(NS(=O)(=O)Cc3ccc(Cl)c(Cl)c3)cc2)no1 | 10.1%
Cc1cc(NS(=O)(=O)c2ccc(NC(=O)Cc3ccc(Cl)c(F)c3)cc2)no1 | 7.83%
Cc1cc(NS(=O)(=O)Cc2ccc(NC(=O)Cc3ccc(Cl)c(Cl)c3)cc2)no1 | 12.5%
COc1ccc(CC(=O)Nc2ccc(S(=O)(=O)Nc3cc(C)on3)cc2)cc1C | 5.25%
CN(C)c1cccc(NS(=O)(=O)c2ccc(NC(=O)Cc3ccc(Cl)c(Cl)c3)cc2)c1 | 10%
Cc1cc(NS(=O)(=O)c2ccc(NC(=O)Cc3ccc(Cl)c(Cl)c3)cc2)on1 | 11.4%
Cc1cc(NS(=O)(=O)c2ccc(NC(=O)Cc3ccc(Cl)cc3Cl)cc2)no1 | 7.84%
Cc1cc(NS(=O)(=O)c2ccc(NC(=O)Cc3ccc(Cl)c(C(F)(F)F)c3)cc2)no1 | 6.45%

SMILES | inhibition
Cc1cc(NS(=O)(=O)c2ccc(NC(=O)Cc3ccc(Cl)c(Cl)c3)cc2)n(C)n1 | 9.44%
COc1ccc(CC(=O)Nc2ccc(S(=O)(=O)Nc3cc(C)on3)cc2)cc1OC | 8.18%
Cc1cc(NS(=O)(=O)c2ccc(NC(=O)Cc3ccc(Cl)cc3)cc2)no1 | 7.74%
O=C(Cc1ccc(Cl)c(Cl)c1)Nc1ccc(S(=O)(=O)Nc2cccc(C(=O)O)c2)cc1 | 11.7%
Cc1cc(NS(=O)(=O)c2ccc(NC(=O)Cc3ccc4ccccc4c3)cc2)no1 | 5.31%
Cc1cc(N[S+](=O)([O-])c2ccc(NC(=O)Cc3ccc(Cl)nc3)cc2)no1 | 7.09%
O=C(Cc1ccc(Cl)c(Cl)c1)Nc1ccc(S(=O)(=O)Nc2ccccc2)cc1 | 9.48%
Cc1cc(NS(=O)(=O)CCNC(=O)Cc2ccc(Cl)c(Cl)c2)no1 | 6.94%
Cc1cc(NS(=O)(=O)c2ccc(NC(=O)Cc3ccccc3)cc2)no1 | 1.27%
O=C(Cc1ccc(Cl)c(Cl)c1)Nc1ccc(S(=O)(=O)O)cc1 | 13.4%
O=C(Cc1ccc(Cl)c(Cl)c1)Nc1ccc(S(=O)(=O)Nc2cncnc2)cc1 | 8.9%
O=C(Cc1ccc(Cl)c(Cl)c1)Nc1ccc(S(=O)(=O)Nc2ccc(C(=O)O)cc2)cc1 | 3.89%
Cc1cc(NS(=O)(=O)c2ccc(NC(=O)CCc3ccc(Cl)c(Cl)c3)cc2)no1 | 7.06%
Cc1cc(NS(=O)(=O)c2ccc(NC(=O)Cc3ccc(Cl)c(Cl)c3)cc2)no1 | -2.25%
Cc1cc(NS(=O)(=O)c2ccc(C(=O)NCc3ccc(Cl)c(Cl)c3)cc2)no1 | 12.6%
Cc1cc(NS(=O)(=O)c2ccc(NC(=O)C(C)(C)c3ccc(Cl)c(Cl)c3)cc2)no1 | 8.27%
CCOC(=O)c1cccc(NS(=O)(=O)c2ccc(NC(=O)Cc3ccc(Cl)c(Cl)c3)cc2)c1 | 11.7%
O=C(Cc1ccc(Cl)c(Cl)c1)Nc1ccc(S(=O)(=O)Nc2ccon2)cc1 | 7.77%
Cc1cc(NS(=O)(=O)C2CCN(C(=O)Cc3ccc(Cl)c(Cl)c3)CC2)no1 | 5.05%
Cc1cc(N[S+](=O)([O-])c2ccc3cc(NC(=O)Cc4ccc(Cl)c(Cl)c4)ccc3c2)no1 | 1.3%
